# Assay results published in PMC7862700, “An all-to-all approach to the identification of sequence-specific readers for epigenetic DNA modifications on cytosine”.
# Experiments:
# Assay in all cases: DAPPL (digital affinity profiling via proximity ligation, sequencing); 10 mM Tris-HCl pH 7.5, 50 mM NaCl, 1 mM DTT, 4% glycerol, room temperature, 30 min; GST-TFs on glutathione beads, 16-mer random dsDNA library, 0.1% formaldehyde crosslink after washing; high values mean tight binding
# [1] = molecular target: T1, FEV (Homo sapiens, UniProt Q99581 1-238); conditions: protein: recombinant; tags: N-terminal GST; dsDNA, one strand shown
# T1 sequence: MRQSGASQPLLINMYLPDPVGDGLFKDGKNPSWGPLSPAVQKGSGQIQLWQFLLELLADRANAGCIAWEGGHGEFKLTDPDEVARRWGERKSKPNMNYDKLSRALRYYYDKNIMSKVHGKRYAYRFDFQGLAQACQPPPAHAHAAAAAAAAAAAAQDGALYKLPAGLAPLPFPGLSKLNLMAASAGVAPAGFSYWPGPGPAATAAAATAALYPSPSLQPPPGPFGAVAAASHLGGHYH
# In short: (§1)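 Human transcription factors were made in yeast as GST fusions, captured on glutathione beads and barcoded with DNA. With a tag-only sample included, the pool was incubated with 200 nmole of a random double-stranded 16-mer DNA library in Tris/NaCl/DTT/glycerol buffer at room temperature for 30 min, then crosslinked with 0.1% formaldehyde after washing, ligated by proximity, amplified and sequenced. For binding signal, each hexamer's read frequency for a factor is divided by its frequency for the tag-only sample.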
# [2] = molecular target: ETV5 (Homo sapiens, UniProt P41161 1-510); conditions: protein: recombinant; tags: N-terminal GST; dsDNA, one strand shown
# Chain of ETV5 (P41161 whole entry): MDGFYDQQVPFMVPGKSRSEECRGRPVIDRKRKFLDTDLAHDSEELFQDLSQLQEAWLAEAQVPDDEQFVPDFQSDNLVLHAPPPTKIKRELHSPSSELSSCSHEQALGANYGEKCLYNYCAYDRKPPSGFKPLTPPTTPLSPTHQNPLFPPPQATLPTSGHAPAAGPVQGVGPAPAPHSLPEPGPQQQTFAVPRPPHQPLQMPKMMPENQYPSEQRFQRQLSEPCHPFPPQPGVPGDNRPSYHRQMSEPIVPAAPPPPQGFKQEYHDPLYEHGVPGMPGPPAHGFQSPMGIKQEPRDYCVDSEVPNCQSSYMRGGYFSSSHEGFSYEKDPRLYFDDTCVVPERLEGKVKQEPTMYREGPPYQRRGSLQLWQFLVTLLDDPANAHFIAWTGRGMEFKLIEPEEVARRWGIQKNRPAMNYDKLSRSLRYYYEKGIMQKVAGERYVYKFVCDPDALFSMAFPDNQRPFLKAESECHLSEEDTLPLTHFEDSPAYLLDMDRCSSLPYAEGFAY
# In short: as §1
# [3] = molecular target: HSF1 (Homo sapiens, UniProt Q00613 1-529); conditions: protein: recombinant; tags: N-terminal GST; chain copies: 3; dsDNA, one strand shown
# Chain of HSF1 (Q00613 whole entry): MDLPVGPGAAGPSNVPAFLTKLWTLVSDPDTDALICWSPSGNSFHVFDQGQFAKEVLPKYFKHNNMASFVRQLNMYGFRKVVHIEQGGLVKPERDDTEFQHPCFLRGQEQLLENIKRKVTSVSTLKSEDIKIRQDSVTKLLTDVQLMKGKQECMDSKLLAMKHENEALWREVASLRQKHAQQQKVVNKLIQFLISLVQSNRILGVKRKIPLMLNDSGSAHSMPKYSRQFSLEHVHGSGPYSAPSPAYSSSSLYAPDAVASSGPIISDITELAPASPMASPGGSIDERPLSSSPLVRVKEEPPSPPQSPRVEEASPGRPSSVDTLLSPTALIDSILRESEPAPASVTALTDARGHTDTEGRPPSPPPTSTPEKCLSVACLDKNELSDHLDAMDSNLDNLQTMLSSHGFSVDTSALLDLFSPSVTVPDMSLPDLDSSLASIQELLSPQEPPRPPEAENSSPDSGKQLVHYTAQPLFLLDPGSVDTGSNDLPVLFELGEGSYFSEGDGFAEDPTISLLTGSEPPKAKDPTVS
# In short: as §1
# [4] = molecular target: T2, SPIC (Homo sapiens, UniProt Q8N5J4 1-248); conditions: protein: recombinant; tags: N-terminal GST; dsDNA, one strand shown
# T2 sequence: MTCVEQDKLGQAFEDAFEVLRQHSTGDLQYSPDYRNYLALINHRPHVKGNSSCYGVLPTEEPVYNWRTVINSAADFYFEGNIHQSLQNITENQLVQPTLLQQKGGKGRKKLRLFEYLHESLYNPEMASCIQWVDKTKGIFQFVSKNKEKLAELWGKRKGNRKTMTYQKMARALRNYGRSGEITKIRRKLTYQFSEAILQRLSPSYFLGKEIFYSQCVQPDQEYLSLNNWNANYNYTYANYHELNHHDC
# In short: as §1
# [5] = molecular target: ELF4 (Homo sapiens, UniProt Q99607 1-663); conditions: protein: recombinant; tags: N-terminal GST; dsDNA, one strand shown
# Chain of ELF4 (Q99607 whole entry): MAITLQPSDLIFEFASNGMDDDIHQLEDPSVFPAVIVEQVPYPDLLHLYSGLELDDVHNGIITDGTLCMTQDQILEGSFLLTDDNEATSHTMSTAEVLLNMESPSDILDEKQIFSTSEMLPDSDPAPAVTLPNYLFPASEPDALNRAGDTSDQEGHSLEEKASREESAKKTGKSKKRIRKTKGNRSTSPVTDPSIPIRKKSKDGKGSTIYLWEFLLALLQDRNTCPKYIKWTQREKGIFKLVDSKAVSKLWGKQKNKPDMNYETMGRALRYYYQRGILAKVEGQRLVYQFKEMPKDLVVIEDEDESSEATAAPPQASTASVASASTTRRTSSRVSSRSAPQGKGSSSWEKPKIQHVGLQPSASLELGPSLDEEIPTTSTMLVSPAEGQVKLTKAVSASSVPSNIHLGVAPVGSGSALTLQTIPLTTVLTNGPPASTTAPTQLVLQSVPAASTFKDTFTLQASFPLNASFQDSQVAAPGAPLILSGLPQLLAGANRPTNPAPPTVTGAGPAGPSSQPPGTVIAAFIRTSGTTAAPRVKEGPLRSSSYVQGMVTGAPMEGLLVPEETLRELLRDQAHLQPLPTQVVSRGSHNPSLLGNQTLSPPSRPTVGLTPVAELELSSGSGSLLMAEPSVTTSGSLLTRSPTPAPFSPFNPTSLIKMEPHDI
# In short: as §1
# [6] = molecular target: T3, ELK4 (Homo sapiens, UniProt P28324-2 1-405); conditions: protein: recombinant; tags: N-terminal GST; dsDNA, one strand shown
# T3 sequence: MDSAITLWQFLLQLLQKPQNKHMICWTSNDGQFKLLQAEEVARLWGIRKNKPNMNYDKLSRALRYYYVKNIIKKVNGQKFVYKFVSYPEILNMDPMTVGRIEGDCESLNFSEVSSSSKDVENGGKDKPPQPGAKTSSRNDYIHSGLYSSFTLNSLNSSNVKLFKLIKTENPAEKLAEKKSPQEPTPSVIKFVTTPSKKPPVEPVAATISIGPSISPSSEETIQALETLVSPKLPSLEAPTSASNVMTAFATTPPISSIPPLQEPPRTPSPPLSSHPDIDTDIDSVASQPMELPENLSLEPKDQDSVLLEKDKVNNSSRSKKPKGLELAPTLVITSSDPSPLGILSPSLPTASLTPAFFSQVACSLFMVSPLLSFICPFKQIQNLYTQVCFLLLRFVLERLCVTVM
# In short: as §1
# [7] = molecular target: T4, ETV2 (Homo sapiens, UniProt O00321 1-342); conditions: protein: recombinant; tags: N-terminal GST; dsDNA, one strand shown
# T4 sequence: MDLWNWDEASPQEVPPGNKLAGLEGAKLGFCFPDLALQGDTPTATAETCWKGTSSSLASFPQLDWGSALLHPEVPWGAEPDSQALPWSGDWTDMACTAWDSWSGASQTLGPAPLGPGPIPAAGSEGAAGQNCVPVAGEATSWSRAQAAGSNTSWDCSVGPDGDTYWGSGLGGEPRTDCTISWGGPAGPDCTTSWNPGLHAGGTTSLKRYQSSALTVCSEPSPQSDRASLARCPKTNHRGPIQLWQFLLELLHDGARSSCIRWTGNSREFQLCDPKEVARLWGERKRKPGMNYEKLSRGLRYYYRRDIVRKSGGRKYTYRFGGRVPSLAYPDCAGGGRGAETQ
# In short: as §1
# [8] = molecular target: T5, ELF3 (Homo sapiens, UniProt P78545 1-371); conditions: protein: recombinant; tags: N-terminal GST; dsDNA, one strand shown
# T5 sequence: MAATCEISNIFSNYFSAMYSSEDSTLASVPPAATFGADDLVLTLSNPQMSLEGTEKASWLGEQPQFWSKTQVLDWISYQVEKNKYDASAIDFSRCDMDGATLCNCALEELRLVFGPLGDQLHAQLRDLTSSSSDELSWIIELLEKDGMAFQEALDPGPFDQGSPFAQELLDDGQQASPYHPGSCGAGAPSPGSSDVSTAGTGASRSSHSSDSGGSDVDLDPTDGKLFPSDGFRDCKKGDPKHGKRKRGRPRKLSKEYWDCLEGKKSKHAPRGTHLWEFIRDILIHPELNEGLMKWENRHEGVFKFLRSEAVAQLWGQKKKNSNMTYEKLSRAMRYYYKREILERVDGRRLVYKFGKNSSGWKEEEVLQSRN
# In short: as §1
# [9] = molecular target: CRX (Homo sapiens, UniProt O43186 1-299); conditions: protein: recombinant; tags: N-terminal GST; dsDNA, one strand shown
# Chain of CRX (O43186 whole entry): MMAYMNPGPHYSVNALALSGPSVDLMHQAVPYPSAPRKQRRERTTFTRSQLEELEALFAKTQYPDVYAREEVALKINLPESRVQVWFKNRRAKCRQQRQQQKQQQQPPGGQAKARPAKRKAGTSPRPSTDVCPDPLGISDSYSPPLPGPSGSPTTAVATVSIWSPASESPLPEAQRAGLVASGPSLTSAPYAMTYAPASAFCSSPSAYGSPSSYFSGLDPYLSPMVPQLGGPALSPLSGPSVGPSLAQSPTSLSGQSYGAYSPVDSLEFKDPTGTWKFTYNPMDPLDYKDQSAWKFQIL
# In short: as §1
# [10] = molecular target: ETV1 (Homo sapiens, UniProt P50549 1-477); conditions: protein: recombinant; tags: N-terminal GST; dsDNA, one strand shown
# Chain of ETV1 (P50549 whole entry): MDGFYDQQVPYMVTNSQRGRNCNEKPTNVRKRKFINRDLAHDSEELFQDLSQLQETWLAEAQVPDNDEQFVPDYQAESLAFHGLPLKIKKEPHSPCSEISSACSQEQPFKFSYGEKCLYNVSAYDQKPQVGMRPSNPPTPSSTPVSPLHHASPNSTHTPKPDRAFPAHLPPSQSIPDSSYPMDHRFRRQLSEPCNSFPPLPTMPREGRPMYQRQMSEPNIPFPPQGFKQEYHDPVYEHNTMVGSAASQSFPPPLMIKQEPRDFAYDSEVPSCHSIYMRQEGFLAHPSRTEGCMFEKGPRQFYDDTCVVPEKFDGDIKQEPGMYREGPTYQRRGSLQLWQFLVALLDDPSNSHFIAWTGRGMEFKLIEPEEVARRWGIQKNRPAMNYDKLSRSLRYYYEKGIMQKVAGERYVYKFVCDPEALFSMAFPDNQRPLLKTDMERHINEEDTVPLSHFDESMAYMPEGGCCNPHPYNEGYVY
# In short: as §1
# [11] = molecular target: T6, ERF (Homo sapiens, UniProt P50548 1-548); conditions: protein: recombinant; tags: N-terminal GST; dsDNA, one strand shown
# T6 sequence: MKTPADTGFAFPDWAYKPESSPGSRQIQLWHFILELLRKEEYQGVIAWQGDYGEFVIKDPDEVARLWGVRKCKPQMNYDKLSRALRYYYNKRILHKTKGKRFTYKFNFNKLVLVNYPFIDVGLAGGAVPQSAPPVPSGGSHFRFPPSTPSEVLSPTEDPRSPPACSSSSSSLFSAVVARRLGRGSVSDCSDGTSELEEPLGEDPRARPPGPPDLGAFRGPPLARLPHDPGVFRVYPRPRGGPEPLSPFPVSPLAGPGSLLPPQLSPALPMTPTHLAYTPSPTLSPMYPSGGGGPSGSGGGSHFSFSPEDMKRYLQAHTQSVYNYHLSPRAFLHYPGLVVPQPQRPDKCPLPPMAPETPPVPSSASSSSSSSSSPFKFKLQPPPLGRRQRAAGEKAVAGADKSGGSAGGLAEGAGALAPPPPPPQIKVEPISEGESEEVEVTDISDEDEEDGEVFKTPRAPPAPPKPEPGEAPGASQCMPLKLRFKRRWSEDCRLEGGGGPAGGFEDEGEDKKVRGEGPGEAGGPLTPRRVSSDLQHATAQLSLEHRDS
# In short: as §1
# [12] = molecular target: T7, ETV3L (Homo sapiens, UniProt Q6ZN32 1-361); conditions: protein: recombinant; tags: N-terminal GST; dsDNA, one strand shown
# T7 sequence: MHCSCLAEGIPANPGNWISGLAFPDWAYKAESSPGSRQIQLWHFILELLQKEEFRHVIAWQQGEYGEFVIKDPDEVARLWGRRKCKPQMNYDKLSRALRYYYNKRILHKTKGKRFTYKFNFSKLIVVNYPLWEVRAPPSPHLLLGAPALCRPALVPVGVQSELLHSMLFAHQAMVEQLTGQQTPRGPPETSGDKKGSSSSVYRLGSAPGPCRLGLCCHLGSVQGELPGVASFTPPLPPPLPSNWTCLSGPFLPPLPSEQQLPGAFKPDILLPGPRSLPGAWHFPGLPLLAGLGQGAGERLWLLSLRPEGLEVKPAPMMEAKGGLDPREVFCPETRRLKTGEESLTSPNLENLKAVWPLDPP
# In short: as §1
# [13] = molecular target: T8, ETS2 (Homo sapiens, UniProt P15036 1-469); conditions: protein: recombinant; tags: N-terminal GST; dsDNA, one strand shown
# T8 sequence: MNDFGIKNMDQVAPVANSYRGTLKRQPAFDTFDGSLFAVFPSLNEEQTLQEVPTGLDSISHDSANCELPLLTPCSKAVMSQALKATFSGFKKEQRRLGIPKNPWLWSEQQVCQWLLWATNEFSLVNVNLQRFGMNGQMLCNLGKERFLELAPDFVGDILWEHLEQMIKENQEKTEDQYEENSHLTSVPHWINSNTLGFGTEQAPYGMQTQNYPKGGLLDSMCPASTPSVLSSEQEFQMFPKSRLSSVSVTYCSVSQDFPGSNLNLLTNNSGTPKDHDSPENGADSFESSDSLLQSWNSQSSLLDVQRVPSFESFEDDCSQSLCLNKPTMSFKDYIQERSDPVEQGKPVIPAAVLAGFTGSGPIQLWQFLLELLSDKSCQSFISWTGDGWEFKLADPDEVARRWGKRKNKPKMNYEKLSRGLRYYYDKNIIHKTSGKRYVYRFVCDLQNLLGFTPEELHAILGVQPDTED
# In short: as §1
# [14] = molecular target: T9, SPDEF (Homo sapiens, UniProt O95238 1-335); conditions: protein: recombinant; tags: N-terminal GST; dsDNA, one strand shown
# T9 sequence: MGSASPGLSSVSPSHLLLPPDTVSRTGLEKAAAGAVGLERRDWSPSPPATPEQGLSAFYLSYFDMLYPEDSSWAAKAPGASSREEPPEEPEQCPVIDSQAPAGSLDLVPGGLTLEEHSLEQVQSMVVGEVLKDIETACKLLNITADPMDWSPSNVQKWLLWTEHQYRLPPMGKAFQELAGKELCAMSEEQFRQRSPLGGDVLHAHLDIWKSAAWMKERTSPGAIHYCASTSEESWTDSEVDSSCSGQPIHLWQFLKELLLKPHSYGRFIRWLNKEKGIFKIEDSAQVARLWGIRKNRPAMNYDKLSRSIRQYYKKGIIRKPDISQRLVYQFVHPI
# In short: as §1
# [15] = molecular target: T10, ETV7 (Homo sapiens, UniProt Q9Y603 1-341); conditions: protein: recombinant; tags: N-terminal GST; dsDNA, one strand shown
# T10 sequence: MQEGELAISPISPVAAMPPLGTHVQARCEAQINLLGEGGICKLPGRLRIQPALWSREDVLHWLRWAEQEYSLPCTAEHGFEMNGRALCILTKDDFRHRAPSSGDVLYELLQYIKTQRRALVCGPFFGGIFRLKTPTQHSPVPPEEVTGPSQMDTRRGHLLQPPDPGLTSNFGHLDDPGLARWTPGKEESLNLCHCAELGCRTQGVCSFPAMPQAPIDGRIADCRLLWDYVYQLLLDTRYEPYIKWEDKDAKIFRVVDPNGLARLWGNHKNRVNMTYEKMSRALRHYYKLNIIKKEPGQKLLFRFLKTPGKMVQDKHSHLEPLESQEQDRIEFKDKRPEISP
# In short: as §1
# [16] = molecular target: T11, ELF5 (Homo sapiens, UniProt Q9UKW6-2 1-255); conditions: protein: recombinant; tags: N-terminal GST; dsDNA, one strand shown
# T11 sequence: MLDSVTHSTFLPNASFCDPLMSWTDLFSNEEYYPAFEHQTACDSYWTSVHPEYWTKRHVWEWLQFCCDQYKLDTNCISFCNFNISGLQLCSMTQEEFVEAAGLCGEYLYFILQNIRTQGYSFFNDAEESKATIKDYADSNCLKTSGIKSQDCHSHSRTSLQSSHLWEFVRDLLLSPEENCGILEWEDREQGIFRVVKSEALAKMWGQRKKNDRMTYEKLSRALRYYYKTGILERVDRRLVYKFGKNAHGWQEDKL
# In short: as §1
# [17] = molecular target: T12, ETV3 (Homo sapiens, UniProt P41162-2 1-143); conditions: protein: recombinant; tags: N-terminal GST; dsDNA, one strand shown
# T12 sequence: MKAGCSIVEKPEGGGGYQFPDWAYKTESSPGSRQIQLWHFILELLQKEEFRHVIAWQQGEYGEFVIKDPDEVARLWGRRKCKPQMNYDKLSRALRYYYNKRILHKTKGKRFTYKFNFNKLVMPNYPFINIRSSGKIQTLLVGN
# In short: as §1
# [18] = molecular target: ETV6 (Homo sapiens, UniProt P41212 1-452); conditions: protein: recombinant; tags: N-terminal GST; dsDNA, one strand shown
# Chain of ETV6 (P41212 whole entry): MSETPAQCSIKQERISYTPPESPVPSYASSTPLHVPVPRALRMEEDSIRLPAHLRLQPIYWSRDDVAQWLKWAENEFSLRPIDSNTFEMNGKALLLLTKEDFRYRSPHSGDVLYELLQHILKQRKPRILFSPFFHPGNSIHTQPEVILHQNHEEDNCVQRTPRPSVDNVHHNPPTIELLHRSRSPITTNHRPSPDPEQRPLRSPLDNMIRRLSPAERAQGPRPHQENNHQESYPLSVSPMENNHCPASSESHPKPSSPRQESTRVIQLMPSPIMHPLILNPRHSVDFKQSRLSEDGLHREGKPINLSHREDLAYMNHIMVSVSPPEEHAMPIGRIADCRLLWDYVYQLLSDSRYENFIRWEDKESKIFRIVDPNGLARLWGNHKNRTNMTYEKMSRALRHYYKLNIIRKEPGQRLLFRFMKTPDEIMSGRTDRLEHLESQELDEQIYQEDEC
# In short: as §1
sequence,measurement,setting,value
TAACGC,binding signal,[1],"1.19 fold enrichment (6-mer frequency, TF over GST control)"
same,binding signal,[2],"1.22 fold enrichment (6-mer frequency, TF over GST control)"
same,binding signal,[3],"1.28 fold enrichment (6-mer frequency, TF over GST control)"
same,binding signal,[4],"1.05 fold enrichment (6-mer frequency, TF over GST control)"
same,binding signal,[5],"1.15 fold enrichment (6-mer frequency, TF over GST control)"
same,binding signal,[6],"1.17 fold enrichment (6-mer frequency, TF over GST control)"
same,binding signal,[7],"1.13 fold enrichment (6-mer frequency, TF over GST control)"
same,binding signal,[8],"1.17 fold enrichment (6-mer frequency, TF over GST control)"
same,binding signal,[9],"1.63 fold enrichment (6-mer frequency, TF over GST control)"
same,binding signal,[10],"1.12 fold enrichment (6-mer frequency, TF over GST control)"
same,binding signal,[11],"1.06 fold enrichment (6-mer frequency, TF over GST control)"
same,binding signal,[12],"1.18 fold enrichment (6-mer frequency, TF over GST control)"
same,binding signal,[13],"1.15 fold enrichment (6-mer frequency, TF over GST control)"
same,binding signal,[14],"1.15 fold enrichment (6-mer frequency, TF over GST control)"
same,binding signal,[15],"1.01 fold enrichment (6-mer frequency, TF over GST control)"
same,binding signal,[16],"1.13 fold enrichment (6-mer frequency, TF over GST control)"
same,binding signal,[17],"1.2 fold enrichment (6-mer frequency, TF over GST control)"
same,binding signal,[18],"1.17 fold enrichment (6-mer frequency, TF over GST control)"
